# Assay outcomes deposited in PubChem by several laboratories.
# Sampled rows, rich in hits. Any-hit rate of the full collection: about 32%.
# PostGolgi ctrl: growth inhibition of yeast control strain, primary screen, counter-screen for post-Golgi transport modulator project; efflux-deficient yeast background strain, growth absorbance A615, 16 h; inhibition, % at 10 µM; 98,000 compounds, 5% hits; AID 738, 2007
# CYP2C9 activ: human CYP2C9 activators, primary screen, biochemical, luminescence. Cytochrome P450 2C9 (Homo sapiens), P11712. recombinant CYP2C9, luciferin-H conversion; active compounds read high; factor 1 = untreated enzyme, 0 = blocked. activation factor at 5 µM. 96,000 compounds, 1.4% hits;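 active = activation factor of 2 or more for CYP2C9 at a 5 µM dose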;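 also: 0 = sulfaphenazole-blocked wells and 1 = vehicle-only wells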
# PostGolgi yeast: phenotypic screen on post-Golgi transport, primary screen; 98,000 compounds, 0.9% hits; inhibition, % at 10 µM; post-Golgi transport phenotypic cell assay;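 also: yeast cells grown in 1536-well plates; yeast grown about 18 h at 30C before absorbance read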
# CYP2C19 inh: blockers of cytochrome P450 2C19 activity – biochemical, luminescence, ADME assay, primary screen. AID 778, 2007. CYP2C19 Supersomes, luciferin-H EGE luminescence, 30 min. inhibition, % at 5 µM. 96,000 compounds, 21% hits;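 active = CYP2C19 inhibition above a set limit at 5 µM in the primary screen, cut at about 50% in these data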;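 also: plate controls were negative control wells for no effect and 2.5 mM tranylcypromine positive control for full effect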
# Target sequence (P33261 whole entry, looked up): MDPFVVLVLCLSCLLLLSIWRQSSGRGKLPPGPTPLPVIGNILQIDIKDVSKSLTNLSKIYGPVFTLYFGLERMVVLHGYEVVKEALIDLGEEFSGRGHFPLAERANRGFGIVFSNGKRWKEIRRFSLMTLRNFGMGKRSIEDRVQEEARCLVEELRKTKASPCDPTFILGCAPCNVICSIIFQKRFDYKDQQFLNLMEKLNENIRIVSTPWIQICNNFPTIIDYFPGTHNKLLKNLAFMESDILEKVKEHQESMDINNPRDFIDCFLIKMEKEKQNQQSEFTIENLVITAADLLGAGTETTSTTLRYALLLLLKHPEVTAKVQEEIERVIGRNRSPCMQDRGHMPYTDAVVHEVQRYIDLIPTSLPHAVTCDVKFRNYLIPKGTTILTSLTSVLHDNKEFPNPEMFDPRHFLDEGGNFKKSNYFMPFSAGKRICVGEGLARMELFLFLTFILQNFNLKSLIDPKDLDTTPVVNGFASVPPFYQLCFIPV
# CYP2C19 act: human CYP2C19 activators, primary screen, biochemical, luminescence; activation factor at 5 µM; AID 1025, 2008; 96,000 tested, under 10 active; Cytochrome P450 2C19 (Homo sapiens), P33261; recombinant CYP2C19, luciferin-H EGE luminescence; active compounds read high; 0 = fully inhibited enzyme, 1 = untreated enzyme;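 active = activation factor of at least 2 at 5 µM in the primary screen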;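 also: 0 = wells with 2.5 mM tranylcypromine and 1 = vehicle-only wells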
# CYP2C9 inhib: blockers of cytochrome P450 2C9 activity – biochemical, luminescence, ADME assay, primary screen | P11712 | 96,000 compounds, 20% hits | CYP2C9 Supersomes, luciferin-H conversion | AID 777, 2007 | inhibition, % at 5 µM;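 active = blocking of liver enzyme CYP2C9 beyond about 50% at 5 µM, limit read from the data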
# The depositor's hits bear a star. Rule as the data show it, unless noted: active = inhibition above about 30%; inactive = the rest.
SMILES,PostGolgi ctrl,CYP2C9 activ,PostGolgi yeast,CYP2C19 inh,CYP2C19 act,CYP2C9 inhib
CCCNC(=O)NC(=O)CSc1nnc(-c2ccncc2)n1CC,-2,0.7,1,95*,0.1,28
CN(CC(=O)NCc1ccccc1)S(=O)(=O)c1cnc[nH]1,12,0.2,-3,100*,0,80*
CC(C)OP(=O)(c1ccc(N(C)C)cc1)C(O)c1c(Cl)cccc1Cl (stereo not given),12,0.4,13,81*,0.2,55*
CN1CC(=O)NC1=NC(=O)C12CC3CC(CC(C3)C1)C2,24,0.9,4,11,0.9,10
CCCCc1ccc(CC(=O)O)cc1,4,1,6,-7,1.1,-3
CNC(=O)c1nc(C)n(-c2cc(Cl)cc(Cl)c2)n1,1,1,21,6,0.9,-4
COc1ccc(C(=O)N2c3ccccc3C(=O)OC2c2ccc3c(c2)OCO3)cc1 (stereo not given),3,0.2,-3,83*,0.2,81*
CN(C)/C=C(/C(=O)c1ccc(Cl)cc1)S(=O)(=O)c1ccc(Cl)cc1,15,1,-3,62*,0.4,-4
Cc1nnc(NCCc2ccccc2)[nH]c1=O,9,1,-1,9,0.9,-1
CCCCCNc1c(C(=O)OCC)c(=O)[nH]c2ccccc12,15,0.8,3,9,0.9,22
CCOC(=O)/C(C(N)=NCCO)=C(/O)c1ccccc1,14,1.1,0,7,0.9,-6
COc1ccc(NS(=O)(=O)c2ccc(Br)s2)cc1OC,7,0.1,8,99*,0,87*
CC(C)(C)c1ccc(C(=O)NNC(=O)Cc2cccc3ccccc23)cc1,40*,0.4,-1,17,0.8,58*
CCC(CC)c1nnc(NC(=O)c2nc3nc(C)cc(C)n3n2)s1,-2,0.9,5,-3,1,6
COc1ccc(C(=O)Nc2cc3c(cc2C#N)OCO3)cc1S(=O)(=O)NCc1ccco1,-1,1.2,1,-2,1,-22
O=C(Cc1ccc(F)cc1)c1ccc(O)cc1O,12,0.6,-3,53*,0.5,38
O=[N+]([O-])c1ccccc1/C=C/CN1CCCCC1,5,0.9,4,5,1,7
Cc1cccc2sc(NC(=O)C3c4ccccc4Oc4ccccc43)nc12,58*,0.2,53*,31,0.7,80*
O=C1CCCC2=C1C(c1ccc(OS(=O)(=O)c3ccc(Cl)cc3)cc1)C1=C(CCCC1=O)O2,11,1.2,-5,-10,1.1,-17
NC(=O)CN1CCN(c2ccccc2F)CC1,-3,1.1,-2,-10,1.1,-12
Fc1ccccc1NC(=S)NNc1ncc(C(F)(F)F)cc1Cl,-2,0.1,0,55*,0.4,87*
CCOC(=O)c1c(C)[nH]c(C(=O)CSc2ccc(Cl)cc2)c1C,17,0.3,15,29,0.7,71*
O=C(C1CCCN(S(=O)(=O)c2cccc3cccnc23)C1)N1CCN(c2ccc(F)cc2)CC1 (stereo not given),2,1.8,10,61*,0.4,-82
CCc1ccc(S(=O)(=O)Nc2c(C)nn(C)c2C)cc1,1,0.8,-7,84*,0.2,20
Cc1nnc(SCc2ccccc2F)n1NCc1cccs1,5,0.4,3,93*,0.1,55*
SMILES,PostGolgi ctrl,CYP2C9 activ,PostGolgi yeast,CYP2C19 inh,CYP2C19 act,CYP2C9 inhib
NC(=O)c1ccsc1NC(=O)CSc1ccccc1F,7,1,-8,42,0.6,4
NS(=O)(=O)c1cccnc1Nc1ccc(Cl)c(Cl)c1,6,0.6,2,50,0.5,43
COc1ccc(OC)c(S(=O)(=O)n2ccnc2C)c1,18,1.5,-2,93*,0.1,-50
CC(=O)c1ccc2c(c1)Nc1ccccc1S2,-2,0.4,-1,12,0.9,57*
Cc1ccc(C)c(Cn2nnc3c(=O)[nH]c(C4CCCN(C(=O)CC(C)C)C4)nc32)c1 (stereo not given),10,0.2,18,61*,0.4,79*
COc1cc2c(cc1NC(=O)CCCN1C(=O)CCC1=O)oc1ccccc12,-3,0.8,1,30,0.7,24
COc1ccc(C2(O)CC3CCC(C2)N3c2nc(C)cc(C)c2C#N)cc1 (stereo not given),12,0.4,2,41,0.6,59*
CC(=O)Nc1ccc(OC(F)(F)C(F)F)c(NC(C)=O)c1,3,1.1,-5,-15,1.1,-6
CCOC(=O)C1CCN(C(=O)CSCc2nc(-c3ccc(OCC)cc3)oc2C)CC1,16,0.2,0,54*,0.5,81*
CC(=O)N1CCc2cc(S(=O)(=O)NCCC(=O)N3CCN(Cc4ccccc4)CC3)ccc21,10,0.7,-8,22,0.8,26
CCOC(=O)CSC1=C(C#N)C(c2ccc(Cl)cc2)CC(=O)N1 (stereo not given),8,0,-17,96*,0,98*
CCOC(=O)c1sc(NS(=O)(=O)c2ccccc2)nc1C,16,0.2,1,28,0.7,81*
Cc1ccc(/C=C2\CCC3=C2OC(N)=C(C#N)C3c2ccc(C)cc2)cc1 (stereo not given),17,0.4,-1,-1,1,56*
Cc1ccc(OCCCCn2cnc3ccccc32)c(C)c1,32*,0.6,-4,35,0.7,38
Cc1cc(C)cc(N2C(=O)CC(N(C(=O)c3ccco3)c3cc(C)cc(C)c3)C2=O)c1 (stereo not given),7,0.4,13,44,0.6,62*
O=C(c1cnc(N2CCN(c3ncccn3)CC2)c2ccccc12)N1CCN(c2ncccn2)CC1,8,0.4,19,42,0.6,64*
COc1cc(C2/C(=C(\O)c3ccc4c(c3)CC(C)O4)C(=O)C(=O)N2CCCn2ccnc2)ccc1O (stereo not given),3,0.7,-5,32,0.7,28
CCOC(=O)c1cccc(NC(=O)CCn2cccc2)c1,5,0.6,7,22,0.8,43
CN(C)C(=O)CSC1c2ccccc2C(=O)N1c1ccccc1 (stereo not given),5,1,-8,-3,1,-2
O=C(Oc1ccc(OC(=O)c2ccco2)c(S(=O)(=O)c2ccc(Br)cc2)c1)c1ccco1,26,0.3,-3,64*,0.4,72*
CCOC(=O)CC(N)c1ccc2c(c1)OCO2 (stereo not given),9,0.9,5,52*,0.5,8
CC(C)(C)C(=O)CSc1nnc(-c2cccs2)n1CC1CCCO1 (stereo not given),6,1,-4,56*,0.4,0
